Data: PubChem BioAssay AID1159580 (chemical genetic matrix, 2015)
About 2,000 (36%) of roughly 5,500 compounds were called active. About 18% were inconclusive and are not listed. No stated cut-off is given here; in the data, active means normalized growth mostly below about 0.91 (no sharp cut-off); inconclusive means no clear call, values can overlap the other calls; inactive means mostly above about 0.92. This is one part of the list.

Assay: chemical genetic growth profiling, strain panel (AID 1159580);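 further: tested at 20 µM; growth read once vehicle control cultures reached saturation at 30 °C; 1 = growth at the plate median or of vehicle wells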
Conditions: S. cerevisiae deletion strains, growth OD

Measured: normalized growth

COc1ccc(C(CC(=O)c2ccccc2)Sc2ccccc2N)cc1OC (stereo unspecified)
inactive: locus YAR019C, strain CDC15, stronger effect = lower value 0.977 | locus YBL105C, strain PKC1, stronger effect = lower value 0.971 | locus YBR135W, strain CKS1, stronger effect = lower value 0.98 | locus YBR136W, strain MEC1, stronger effect = lower value 0.972 | locus YBR160W, strain CDC28, stronger effect = lower value 0.98 | locus YDL017W, strain CDC7, stronger effect = lower value 0.972 | locus YDL028C, strain MPS1, stronger effect = lower value 0.979 | locus YDL101C, strain DUN1, stronger effect = lower value 0.976 | locus YDL108W, strain KIN28, stronger effect = lower value 0.974 | locus YDL132W, strain cdc53, stronger effect = lower value 0.987 | locus YDL214C, strain PRR2, stronger effect = lower value 0.948 | locus YDR052C, strain DBF4, stronger effect = lower value 0.974 | locus YDR054C, strain cdc34, stronger effect = lower value 0.971 | locus YDR226W, strain ADK1, stronger effect = lower value 0.979 | locus YDR477W, strain SNF1, stronger effect = lower value 0.958 | locus YER123W, strain YCK3, stronger effect = lower value 0.935 | locus YER133W, strain GLC7, stronger effect = lower value 0.954 | locus YFL009W, strain cdc4, stronger effect = lower value 0.981 | locus YFL029C, strain CAK1, stronger effect = lower value 0.966 | locus YFR003C, strain YPI1, stronger effect = lower value 0.972 | locus YFR019W, strain FAB1, stronger effect = lower value 0.963 | locus YFR028C, strain CDC14, stronger effect = lower value 0.967 | locus YGR040W, strain KSS1, stronger effect = lower value 0.946 | locus YGR052W, strain FMP48, stronger effect = lower value 1.02 | locus YGR092W, strain DBF2, stronger effect = lower value 0.959 | locus YHR030C, strain SLT2, stronger effect = lower value 0.921 | locus YHR079C, strain IRE1, stronger effect = lower value 0.95 | locus YHR082C, strain KSP1, stronger effect = lower value 0.985 | locus YHR205W, strain SCH9, stronger effect = lower value 0.935 | locus YIL147C, strain SLN1, stronger effect = lower value 0.965 | locus YJL095W, strain BCK1, stronger effect = lower value 0.947 | locus YJL128C, strain PBS2, stronger effect = lower value 0.944 | locus YJL157C, strain FAR1, stronger effect = lower value 0.965 | locus YJR016C, strain ILV3, stronger effect = lower value 0.985 | locus YJR066W, strain TOR1 (second series), stronger effect = lower value 1 | locus YJR066W, strain TOR1, stronger effect = lower value 0.955 | locus YKL048C, strain ELM1, stronger effect = lower value 0.977 | locus YKL067W, strain YNK1, stronger effect = lower value 0.946 | locus YKL101W, strain HSL1, stronger effect = lower value 0.927 | locus YKL193C, strain SDS22, stronger effect = lower value 0.979 | locus YKL203C, strain TOR2, stronger effect = lower value 0.99 | locus YLR113W, strain HOG1, stronger effect = lower value 0.898 | locus YLR133W, strain CKI1, stronger effect = lower value 0.952 | locus YLR403W, strain SFP1, stronger effect = lower value 0.934 | locus YML070W, strain DAK1, stronger effect = lower value 0.941 | locus YMR001C, strain CDC5, stronger effect = lower value 0.965 | locus YMR205C, strain PFK2 (second series), stronger effect = lower value 0.958 | locus YMR277W, strain FCP1, stronger effect = lower value 0.983 | locus YNL006W, strain LST8, stronger effect = lower value 0.984 | locus YNL020C, strain ARK1, stronger effect = lower value 0.961 | locus YNL161W, strain CBK1, stronger effect = lower value 0.978 | locus YNL183C, strain NPR1, stronger effect = lower value 0.966 | locus YNL207W, strain RIO2, stronger effect = lower value 0.975 | locus YNL222W, strain SSU72, stronger effect = lower value 0.979 | locus YNL307C, strain MCK1 (second series), stronger effect = lower value 0.974 | locus YOL078W, strain AVO1, stronger effect = lower value 0.98 | locus YOL136C, strain PFK27, stronger effect = lower value 0.955 | locus YOR061W, strain CKA2, stronger effect = lower value 0.934 | locus YOR119C, strain RIO1, stronger effect = lower value 0.962 | locus YOR231W, strain MKK1, stronger effect = lower value 0.937 | locus YOR329C, strain SCD5, stronger effect = lower value 0.971 | locus YPL031C, strain PHO85, stronger effect = lower value 0.957 | locus YPL153C, strain RAD53, stronger effect = lower value 0.978 | locus YPL204W, strain HRR25, stronger effect = lower value 0.993 | locus YPL209C, strain IPL1, stronger effect = lower value 0.984 | locus YPL256C, strain CLN2, stronger effect = lower value 0.899 | locus YPR025C, strain CCL1, stronger effect = lower value 0.976 | locus YPR106W, strain ISR1, stronger effect = lower value 0.967 | locus YPR111W, strain DBF20, stronger effect = lower value 0.979 | strain NNK1, stronger effect = lower value 0.968 | strain TSCII, stronger effect = lower value 0.973
